Rows were chosen to be rich in hits. Some 1.2% of all compounds tested hit in one or more screens of this group.
eLon inh: inhibitors of E. coli Lon protease, primary screen, biochemical, fluorescence polarization | P0A9M0 | purified E. coli Lon protease | inhibition, % at 7.94 µM | hit rate 0.42% among 360,000 | AID 602123, 2011; in the data active means inhibition above about 13%, passing the limit was not always enough
MEX-5 binding: MEX-5 zinc finger RNA-binding disruptors – biochemical, C. elegans, fluorescence polarization, MLPCN library, primary screen. Zinc finger protein mex-5 (Caenorhabditis elegans), Q9XUB2. MEX-5/FITC-TCR2 RNA binding; hits give low values. activity score (negative = inhibition of binding), % at 10 µM. hit rate 0.38% among 300,000. AID 1832, 2009;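 active means inhibition past about -25% in most replicates, and total fluorescence under double the plate's negative control median, limit read from the data; inconclusive means replicates evenly split on the limit, or fluorescence at least double controls; inactive means too little inhibition in most replicates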
C-LANA FP: inhibitors of KSHV C-LANA binding to DNA, primary screen, biochemical, fluorescence polarization, FAM-LBS DNA, MBP-C-LANA, single point. inhibition, % at 9 µM. AID 504423, 2011. Kaposi's sarcoma herpesvirus LANA C-terminal domain (residues 932-1162) DNA binding. hit rate 0.078% among 340,000;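 active means highest replicate inhibition at or above 60% at 9 µM, even if other replicates fall short; inactive means all replicates below 60% inhibition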
GLD-1 TGE inh: GLD-1/TGE RNA complex disruptors, primary screen, biochemical, fluorescence polarization. Female germline-specific tumor suppressor gld-1 (Caenorhabditis elegans), Q17339. inhibition, % at 5.96 µM. AID 2280, 2010. hit rate 0.44% among 320,000. purified GLD-1 + fluorescein TGE RNA;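 active means percent inhibition above a per-plate cutoff, the plate mean of test compounds plus 3 SD, cut at about 30% in these data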
Target sequence (Q17339 whole entry, looked up): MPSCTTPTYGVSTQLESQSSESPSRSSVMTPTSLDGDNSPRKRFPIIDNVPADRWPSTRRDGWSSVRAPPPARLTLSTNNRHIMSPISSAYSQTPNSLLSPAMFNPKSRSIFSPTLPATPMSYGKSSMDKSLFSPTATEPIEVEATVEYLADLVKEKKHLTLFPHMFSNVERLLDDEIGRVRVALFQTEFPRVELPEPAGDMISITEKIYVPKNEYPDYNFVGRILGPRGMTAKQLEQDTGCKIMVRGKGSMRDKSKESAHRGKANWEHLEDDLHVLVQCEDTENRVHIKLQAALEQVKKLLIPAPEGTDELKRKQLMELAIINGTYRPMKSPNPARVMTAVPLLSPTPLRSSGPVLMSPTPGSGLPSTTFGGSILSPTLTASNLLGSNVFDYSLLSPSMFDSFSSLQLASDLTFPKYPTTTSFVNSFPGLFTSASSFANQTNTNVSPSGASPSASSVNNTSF
Keap1-Nrf2 PPI: Keap1-Nrf2 protein-protein interaction inhibitors, primary screen, biochemical, fluorescence polarization, single point. Kelch-like ECH-associated protein 1 (Homo sapiens), Q14145. Keap1 Kelch-Nrf2 peptide fluorescence polarization, 1536-well. inhibition, % at 9.4 µM. hit rate 0.15% among 340,000. AID 504523, 2011; in the data active means inhibition above about 12%; inconclusive means no clear call, values can overlap the other calls; inactive means below about 7.3%;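 further: human Keap1 Kelch domain with fluorescein labeled Nrf2 9mer peptide probe; higher means more block of Keap1 binding to Nrf2 peptide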
BCLXL inh: inhibitors of human Bcl-xL, primary screen, biochemical, fluorescence polarization, HTS. GST-Bcl-xL / FITC-Bim BH3 peptide fluorescence polarization. Bcl-2-like protein 1 (Homo sapiens), Q07817. hit rate 0.7% among 320,000. inhibition, % at 10.9 µM;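 active means inhibition above the mean of all tested compounds plus 3 SD, cutoff set per campaign, cut at about 30% in these data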;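 further: inhibitors lower millipolarization by displacing the labeled peptide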
Target sequence (Q07817 whole entry, looked up): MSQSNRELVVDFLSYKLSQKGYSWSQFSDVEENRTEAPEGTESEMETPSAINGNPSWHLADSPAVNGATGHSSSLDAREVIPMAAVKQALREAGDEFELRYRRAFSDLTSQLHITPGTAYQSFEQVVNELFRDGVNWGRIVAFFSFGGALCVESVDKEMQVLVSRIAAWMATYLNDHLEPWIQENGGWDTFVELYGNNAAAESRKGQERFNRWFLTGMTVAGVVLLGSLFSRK
Each line names hits and unclear results; the compound was inactive in the other large screens.

CCC(=O)Nc1ccc2nc3c(=O)[nH]c(=S)[nH]c3nc2c1	MEX-5 binding -46.4, BCLXL inh 61.3
O=C(N=C1SC2CS(=O)(=O)CC2N1c1ccccc1)C1CC1 (stereo not given)	MEX-5 binding inconclusive
O=C(/C=C/c1ccc(O)c(O)c1)OC1C(O)CC(OC(=O)/C=C/c2ccc(O)c(O)c2)(C(=O)O)CC1O (stereo not given)	MEX-5 binding -32
CCN(CC)S(=O)(=O)c1ccc(C)c(NC(=O)COC(=O)C=C(C)C)c1	none
COc1cc(C2Nc3cccc4cccc(c34)N2)cc(OC)c1OC(C)=O	BCLXL inh 39
Cc1ccc(CNC(=O)COc2ccc(C)nc2[N+](=O)[O-])cc1	none
C=CCN(CC=C)C(=S)Nc1cc(Cl)ccc1OC	none
C=CCN1C=C(C(C)=O)C(=O)CC1	none (no result: MEX-5 binding, GLD-1 TGE inh, BCLXL inh)
Cc1ccc(C(C)C)cc1-n1nnc(-c2cccc(Cc3ccc4ccccc4c3)c2)c1C(C)O (stereo not given)	none (no result: MEX-5 binding, C-LANA FP, GLD-1 TGE inh, Keap1-Nrf2 PPI, BCLXL inh)
CCCCC(=Nc1ccc(N)cc1)C1=C(O)C(C(=O)OC)C(C)(C)CC1=O (stereo not given)	BCLXL inh 32
O=C(O)C1Cc2c([nH]c3ccccc23)C(c2ccc3c(c2)OCO3)N1 (stereo not given)	BCLXL inh 52.1
COc1ccc(OC)c(C2Nc3c(Cl)ccc(C(=O)O)c3C3C=CCC32)c1 (stereo not given)	none
Nc1c(/C=C2/C=CC(=O)C(O)=C2)c(=O)nc2sc(CC(=O)N3CCOCC3)nn12	C-LANA FP 110 (no result: MEX-5 binding, GLD-1 TGE inh, BCLXL inh)
CN(C)c1ccc(N2C(=O)CSC2=S)cc1	BCLXL inh 39
OCCCc1nc2n(n1)C(c1ccccc1)C=C(c1ccccc1)N2 (stereo not given)	none
O=C(O)COc1ccccc1C(Nc1cccnc1)c1cc(Cl)c2cccnc2c1O (stereo not given)	MEX-5 binding -58.7 (no result: GLD-1 TGE inh, BCLXL inh)
O=C1c2cccc(O)c2C(=O)c2c(O)cc(CO)cc21	GLD-1 TGE inh 81, BCLXL inh 93 (no result: eLon inh, C-LANA FP, Keap1-Nrf2 PPI)
CC(NC(=O)c1cc(F)c(F)cc1Cl)C1CC2CCC1C2 (stereo not given)	BCLXL inh 41
Oc1ccc(C2=CSC3=NCCN23)cc1O	MEX-5 binding -30
COC(=O)c1ccccc1NCc1cc(=O)oc2cc(O)c(O)cc12	MEX-5 binding -28
CC1CCc2ccccc2N1CC(=O)Nc1cccc(S(=O)(=O)N2CCCC2)c1 (stereo not given)	none (no result: MEX-5 binding, GLD-1 TGE inh, BCLXL inh)
Cn1c(CNc2ccc(O)cc2)nc2ccccc21	GLD-1 TGE inh 92, BCLXL inh 56
Oc1c(C(c2ccccc2)N2CCCCC2)ccc2ccccc12 (stereo not given)	none (no result: MEX-5 binding, C-LANA FP, GLD-1 TGE inh, Keap1-Nrf2 PPI, BCLXL inh)
CCN(CC)c1ccc2c(c1)CCCN2	GLD-1 TGE inh 90, BCLXL inh 105 (no result: eLon inh, C-LANA FP, Keap1-Nrf2 PPI)
Fc1cnc(Cl)nc1NC1CCCCC1	none
O=C(O)C(=O)/C(=C\c1ccsc1)c1ccc2ccccc2n1	MEX-5 binding -48
O=C1c2ccccc2C(O)(c2ccccc2)N1c1ccc([N+](=O)[O-])cc1Cl (stereo not given)	none (no result: MEX-5 binding, GLD-1 TGE inh, BCLXL inh)
CCCC1(CCC)NC(=O)N(CC(=O)N2CCc3ccccc32)C1=O	none (no result: MEX-5 binding, BCLXL inh)
CCN(Cc1ccccc1)CC(O)COC(c1ccc(OC)cc1)c1ccc(OC)cc1 (stereo not given)	none
COC(=O)c1ccccc1NC(=O)CSc1nnc(C(CO)NC(=O)c2ccccc2Cl)n1C (stereo not given)	none
CN1CC=C2C(C#N)=C(N)C(C#N)(C#N)C(CCc3ccccc3)C2C1 (stereo not given)	eLon inh 33, GLD-1 TGE inh 49, Keap1-Nrf2 PPI 20, BCLXL inh 89 (no result: MEX-5 binding)
O=C(O)COc1ccccc1C(Nc1ccccn1)c1cc(Cl)c2cccnc2c1O (stereo not given)	none
O=C(N1CCOCC1)N1CCC(n2nnc3cc(F)ccc32)CC1	MEX-5 binding -27, GLD-1 TGE inh 40, BCLXL inh 76
O=C(c1ccc2c(c1)OCO2)[C@@H]1[C@@H]2C(=O)N(C3CCCCC3)C(=O)[C@@H]2C2c3ccccc3C=CN21 (stereo not given in full)	none (no result: GLD-1 TGE inh, BCLXL inh)
COc1ccc(-c2cc(N)n(S(=O)(=O)c3ccc(C)cc3)n2)c(OC)c1	BCLXL inh 48
O=c1[nH]c(CSc2ncccn2)nc2c1cnn2-c1ccccc1	MEX-5 binding -26.4
CN(C)c1ccc2nc3ccc(=[N+](C)C)cc-3sc2c1	MEX-5 binding -33
O=C(O)c1ccc(S(=O)(=O)/N=C2\C=C(Nc3ccccc3F)C(=O)c3ccccc32)cc1	MEX-5 binding -42
O=[N+]([O-])c1cc(-c2ccc(C(=S)N3CCOCC3)o2)ccc1Cl	BCLXL inh 37
COc1ccc(-n2c(C)ccc2-c2ccccc2)cn1	GLD-1 TGE inh 89, Keap1-Nrf2 PPI inconclusive, BCLXL inh 107
COc1ccc(CCNS(=O)(=O)c2c(C)[nH]c(C)c2C(=O)N2CCCCC2)cc1OC	none
CCOc1ccc2[nH]c(SCC(=O)OC)c([N+](=O)[O-])c2c1	BCLXL inh 39
CN1C(=O)c2cccc3c(N(C)C)ccc(c23)C1=O	BCLXL inh 74.6
CSCC(C)N1CCC(n2nccc2NC(=O)c2ccccc2C)CC1 (stereo not given)	BCLXL inh 37.8
O=C(N/N=C/c1ccc(Br)cc1)c1ccc(NC(=O)c2ccccc2)cc1	none (no result: MEX-5 binding, GLD-1 TGE inh, BCLXL inh)
Cc1ccc(NC(=O)/C(C#N)=C/c2ccc(C)s2)c(C)c1	MEX-5 binding -54, BCLXL inh 48
CN(C)CCNc1ccc(CO)c2sc3ccc(O)cc3c(=O)c12	none (no result: MEX-5 binding, GLD-1 TGE inh, BCLXL inh)
COc1cccc(C(=O)/C=C/Nc2cccc(O)c2)c1	BCLXL inh 86
CSCCC(NC(=O)COc1ccccc1)C(=O)N(C)Cc1ccc(Cl)cc1Cl (stereo not given)	none (no result: MEX-5 binding)
COc1ccc(N2C3=C(CC4=C2CC(C)(C)CC4=O)C(=O)CC(C)(C)C3)cc1	none
COCCNC(=O)C1(C)CCCN(C(=O)c2c(F)ccc(C)c2F)C1 (stereo not given)	none (no result: MEX-5 binding, C-LANA FP, GLD-1 TGE inh, Keap1-Nrf2 PPI, BCLXL inh)
CCC(C(=O)NCCCN(CC)Cc1ccccc1)n1nc(C)c2sc3ccccc3c2c1=O (stereo not given)	none
O=C(Cc1nc2ccccc2[nH]c1=O)c1ccccc1	MEX-5 binding -61 (no result: GLD-1 TGE inh, BCLXL inh)
[O-][n+]1c2ccccc2c2n1CCN1CCOC21c1ccc(Cl)cc1 (stereo not given)	none (no result: MEX-5 binding)
COc1ccccc1/C=C\C(=O)NCC(=O)N/N=C(/C)c1cccc([N+](=O)[O-])c1	none
Cc1ccc(O)c(N=CC2=C(O)c3ccccc3C2=O)c1	BCLXL inh 38
N#C/C(=C\c1ccc2c(c1)OCO2)C(N)=S	none (no result: C-LANA FP, Keap1-Nrf2 PPI)
CC(NC(=O)c1ccc(F)cc1Cl)C1CC2CCC1C2 (stereo not given)	none
COCCCNC(=O)CCC(=O)NNc1nc2ccccc2c2nc(C)nn12	MEX-5 binding -50
CCCCn1c(N)c(N(CC(C)C)C(=O)c2ccc(-c3ccc([N+](=O)[O-])cc3)o2)c(=O)[nH]c1=O	none
O=C(NCCc1ccccc1F)C1CCCN1S(=O)(=O)c1ccc2ccccc2c1 (stereo not given)	BCLXL inh 39.5
CC1CCN(c2ccc3c(c2)S(=O)(=O)c2cccc(C(=O)NCc4ccc(F)cc4)c2C3=O)CC1	none (no result: MEX-5 binding)
COc1ccccc1-c1cnc(C(O)c2ccc(CN3CCCCC3)cc2)[nH]1 (stereo not given)	none (no result: MEX-5 binding, C-LANA FP, GLD-1 TGE inh, Keap1-Nrf2 PPI, BCLXL inh)
Cc1ccc(/C=C(\NC(=O)c2ccc(C)cc2)C(=O)NCCCn2ccnc2)cc1	none

High-throughput results (PubChem BioAssay)
